According to the supplement of paper PMC11732987, “Enantioselective OTUD7B fragment discovery through chemoproteomics screening and high-throughput optimisation” (Communications Chemistry, 2025):

What was measured:
Assay in all cases: log2 ratio of Biotin-Ahx-Ub-VS probe labelling (fragment/DMSO); higher = less target engagement (more negative = stronger competition), active = hit call of the paper (q ≤ 0.05, log2 ratio ≤ -1)
Details in all cases: compound concentration: 200 uM; treatment time: 3 h
USP9X = USP9X (UniProt Q93008)
Chain of USP9X (Q93008 whole entry, the tested form may be a part): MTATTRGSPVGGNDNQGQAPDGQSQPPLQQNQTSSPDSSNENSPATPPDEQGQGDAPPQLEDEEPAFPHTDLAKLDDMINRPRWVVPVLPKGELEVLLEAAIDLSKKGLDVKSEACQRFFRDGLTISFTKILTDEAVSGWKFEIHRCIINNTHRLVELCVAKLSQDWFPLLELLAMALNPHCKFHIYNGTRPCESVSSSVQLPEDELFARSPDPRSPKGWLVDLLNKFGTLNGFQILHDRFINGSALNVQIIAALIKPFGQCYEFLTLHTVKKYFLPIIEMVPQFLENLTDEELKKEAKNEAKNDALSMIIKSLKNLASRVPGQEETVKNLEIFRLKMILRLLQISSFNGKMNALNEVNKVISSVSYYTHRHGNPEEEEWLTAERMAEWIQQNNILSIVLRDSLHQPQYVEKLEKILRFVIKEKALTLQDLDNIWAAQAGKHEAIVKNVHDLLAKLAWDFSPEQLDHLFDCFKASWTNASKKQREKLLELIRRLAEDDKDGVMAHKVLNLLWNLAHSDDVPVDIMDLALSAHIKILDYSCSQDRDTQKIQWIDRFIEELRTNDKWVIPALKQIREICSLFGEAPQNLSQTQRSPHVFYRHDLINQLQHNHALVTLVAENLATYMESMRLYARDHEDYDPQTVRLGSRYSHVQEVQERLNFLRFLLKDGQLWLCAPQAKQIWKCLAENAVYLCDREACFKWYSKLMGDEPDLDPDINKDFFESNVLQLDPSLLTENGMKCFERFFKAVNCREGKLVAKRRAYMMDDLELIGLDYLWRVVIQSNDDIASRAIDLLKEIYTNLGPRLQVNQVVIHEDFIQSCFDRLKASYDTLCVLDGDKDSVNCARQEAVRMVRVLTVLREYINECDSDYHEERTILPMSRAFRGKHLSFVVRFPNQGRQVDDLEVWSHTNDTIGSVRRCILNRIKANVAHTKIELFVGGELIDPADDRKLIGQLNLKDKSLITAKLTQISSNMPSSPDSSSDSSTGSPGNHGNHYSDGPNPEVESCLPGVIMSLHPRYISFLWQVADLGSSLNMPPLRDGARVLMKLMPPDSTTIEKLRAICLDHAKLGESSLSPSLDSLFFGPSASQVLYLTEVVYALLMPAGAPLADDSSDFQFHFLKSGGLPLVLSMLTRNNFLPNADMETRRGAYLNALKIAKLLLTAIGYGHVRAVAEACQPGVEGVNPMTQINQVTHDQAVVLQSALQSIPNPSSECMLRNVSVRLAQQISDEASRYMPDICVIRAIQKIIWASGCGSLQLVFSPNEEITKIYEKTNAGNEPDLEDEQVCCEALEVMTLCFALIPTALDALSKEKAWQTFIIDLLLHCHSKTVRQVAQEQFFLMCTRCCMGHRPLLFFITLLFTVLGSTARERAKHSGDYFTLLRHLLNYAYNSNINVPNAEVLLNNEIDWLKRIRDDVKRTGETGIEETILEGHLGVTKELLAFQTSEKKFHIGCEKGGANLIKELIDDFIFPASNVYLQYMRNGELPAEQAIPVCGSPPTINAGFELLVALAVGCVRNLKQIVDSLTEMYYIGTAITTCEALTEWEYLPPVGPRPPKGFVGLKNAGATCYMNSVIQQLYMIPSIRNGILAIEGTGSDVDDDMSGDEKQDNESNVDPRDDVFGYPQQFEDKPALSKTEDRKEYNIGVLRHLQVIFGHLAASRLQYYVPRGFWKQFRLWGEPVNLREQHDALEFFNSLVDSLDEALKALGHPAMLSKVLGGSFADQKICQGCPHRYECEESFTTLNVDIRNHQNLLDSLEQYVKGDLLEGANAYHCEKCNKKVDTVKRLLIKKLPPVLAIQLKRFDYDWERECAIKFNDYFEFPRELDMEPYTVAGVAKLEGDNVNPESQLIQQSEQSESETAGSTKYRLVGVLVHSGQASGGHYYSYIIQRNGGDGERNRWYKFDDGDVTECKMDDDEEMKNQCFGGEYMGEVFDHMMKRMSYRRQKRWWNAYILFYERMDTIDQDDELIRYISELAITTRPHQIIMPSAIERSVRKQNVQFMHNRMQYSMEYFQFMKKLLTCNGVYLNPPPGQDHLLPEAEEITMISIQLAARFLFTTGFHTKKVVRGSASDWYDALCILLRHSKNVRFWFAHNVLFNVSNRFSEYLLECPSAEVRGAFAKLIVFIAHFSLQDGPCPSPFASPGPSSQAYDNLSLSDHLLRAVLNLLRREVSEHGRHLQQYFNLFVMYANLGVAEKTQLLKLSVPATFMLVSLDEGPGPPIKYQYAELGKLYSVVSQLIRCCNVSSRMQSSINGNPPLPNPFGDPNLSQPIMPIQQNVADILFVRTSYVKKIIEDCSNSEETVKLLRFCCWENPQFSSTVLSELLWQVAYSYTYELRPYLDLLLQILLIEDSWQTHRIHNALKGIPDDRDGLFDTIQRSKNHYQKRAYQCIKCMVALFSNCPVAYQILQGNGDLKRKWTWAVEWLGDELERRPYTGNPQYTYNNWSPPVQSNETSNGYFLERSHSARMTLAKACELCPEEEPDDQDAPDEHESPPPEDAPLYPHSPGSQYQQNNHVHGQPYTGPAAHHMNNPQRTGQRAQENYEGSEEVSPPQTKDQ
How it was run: (§1)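 In triplicate, 495 µg of HEK293T lysate per sample was incubated with fragment at 200 µM or vehicle for 3 h. Biotin-Ahx-Ub-VS was then added to 0.5 µM final for 1 h, and labelled DUBs were captured with NeutrAvidin, digested with LysC and trypsin, and measured by diaPASEF LC-MS/MS. Data are average log2 fragment/vehicle ratios by unpaired t-test from global-median-normalised Spectronaut label-free quantities, restricted to proteins with ≥2 unique peptides.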

UniProt O00487 = target: UniProt O00487
Chain of UniProt O00487 (O00487 whole entry): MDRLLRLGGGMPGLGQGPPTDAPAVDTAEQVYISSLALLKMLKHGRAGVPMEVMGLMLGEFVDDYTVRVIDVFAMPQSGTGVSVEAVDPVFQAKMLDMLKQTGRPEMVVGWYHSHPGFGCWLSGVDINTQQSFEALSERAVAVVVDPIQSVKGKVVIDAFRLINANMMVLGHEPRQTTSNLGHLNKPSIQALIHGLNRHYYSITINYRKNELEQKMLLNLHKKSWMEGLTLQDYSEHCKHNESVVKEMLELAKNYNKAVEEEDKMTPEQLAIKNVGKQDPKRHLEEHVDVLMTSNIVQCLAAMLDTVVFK
How it was run: as §1

UniProt O00507 = target: UniProt O00507
How it was run: as §1

UniProt P51784 = target: UniProt P51784
Chain of UniProt P51784 (P51784 whole entry): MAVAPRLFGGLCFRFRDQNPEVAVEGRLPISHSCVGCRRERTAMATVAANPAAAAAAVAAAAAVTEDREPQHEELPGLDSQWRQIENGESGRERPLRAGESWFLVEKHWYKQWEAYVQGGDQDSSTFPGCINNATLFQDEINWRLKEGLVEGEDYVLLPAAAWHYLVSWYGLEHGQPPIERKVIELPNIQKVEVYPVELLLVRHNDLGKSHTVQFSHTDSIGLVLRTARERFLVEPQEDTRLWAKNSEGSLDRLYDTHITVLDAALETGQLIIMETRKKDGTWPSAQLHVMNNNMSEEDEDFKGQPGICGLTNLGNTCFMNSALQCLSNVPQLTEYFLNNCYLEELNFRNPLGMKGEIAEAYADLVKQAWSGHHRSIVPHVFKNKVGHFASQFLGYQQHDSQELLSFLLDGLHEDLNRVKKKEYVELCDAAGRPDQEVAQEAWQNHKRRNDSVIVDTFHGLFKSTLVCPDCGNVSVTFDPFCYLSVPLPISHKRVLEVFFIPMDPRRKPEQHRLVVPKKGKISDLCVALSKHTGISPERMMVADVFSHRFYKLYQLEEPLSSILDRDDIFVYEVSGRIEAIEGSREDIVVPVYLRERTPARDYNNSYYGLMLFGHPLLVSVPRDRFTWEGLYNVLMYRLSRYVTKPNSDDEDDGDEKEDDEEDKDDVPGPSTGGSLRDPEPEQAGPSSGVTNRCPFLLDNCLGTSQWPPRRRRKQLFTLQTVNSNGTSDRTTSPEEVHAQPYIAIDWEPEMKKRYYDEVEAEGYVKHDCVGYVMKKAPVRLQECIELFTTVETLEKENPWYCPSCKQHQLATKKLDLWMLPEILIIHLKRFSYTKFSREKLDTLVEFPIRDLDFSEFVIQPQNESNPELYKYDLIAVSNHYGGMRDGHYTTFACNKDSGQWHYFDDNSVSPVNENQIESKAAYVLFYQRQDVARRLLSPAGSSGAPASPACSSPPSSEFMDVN
How it was run: as §1

UniProt Q5T2D3 = target: T1, UniProt Q5T2D3
T1 sequence (whole entry): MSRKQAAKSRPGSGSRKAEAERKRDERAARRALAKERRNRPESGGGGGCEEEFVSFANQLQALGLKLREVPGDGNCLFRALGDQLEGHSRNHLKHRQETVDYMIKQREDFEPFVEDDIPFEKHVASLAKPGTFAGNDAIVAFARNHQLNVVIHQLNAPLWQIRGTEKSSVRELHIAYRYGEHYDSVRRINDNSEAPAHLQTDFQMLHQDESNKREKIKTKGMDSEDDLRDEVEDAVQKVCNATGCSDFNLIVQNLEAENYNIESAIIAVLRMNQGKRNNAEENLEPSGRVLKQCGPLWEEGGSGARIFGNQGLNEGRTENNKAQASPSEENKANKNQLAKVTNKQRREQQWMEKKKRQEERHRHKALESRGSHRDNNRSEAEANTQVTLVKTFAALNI
How it was run: as §1

UniProt Q8TE49 = target: T2, UniProt Q8TE49
T2 sequence (whole entry): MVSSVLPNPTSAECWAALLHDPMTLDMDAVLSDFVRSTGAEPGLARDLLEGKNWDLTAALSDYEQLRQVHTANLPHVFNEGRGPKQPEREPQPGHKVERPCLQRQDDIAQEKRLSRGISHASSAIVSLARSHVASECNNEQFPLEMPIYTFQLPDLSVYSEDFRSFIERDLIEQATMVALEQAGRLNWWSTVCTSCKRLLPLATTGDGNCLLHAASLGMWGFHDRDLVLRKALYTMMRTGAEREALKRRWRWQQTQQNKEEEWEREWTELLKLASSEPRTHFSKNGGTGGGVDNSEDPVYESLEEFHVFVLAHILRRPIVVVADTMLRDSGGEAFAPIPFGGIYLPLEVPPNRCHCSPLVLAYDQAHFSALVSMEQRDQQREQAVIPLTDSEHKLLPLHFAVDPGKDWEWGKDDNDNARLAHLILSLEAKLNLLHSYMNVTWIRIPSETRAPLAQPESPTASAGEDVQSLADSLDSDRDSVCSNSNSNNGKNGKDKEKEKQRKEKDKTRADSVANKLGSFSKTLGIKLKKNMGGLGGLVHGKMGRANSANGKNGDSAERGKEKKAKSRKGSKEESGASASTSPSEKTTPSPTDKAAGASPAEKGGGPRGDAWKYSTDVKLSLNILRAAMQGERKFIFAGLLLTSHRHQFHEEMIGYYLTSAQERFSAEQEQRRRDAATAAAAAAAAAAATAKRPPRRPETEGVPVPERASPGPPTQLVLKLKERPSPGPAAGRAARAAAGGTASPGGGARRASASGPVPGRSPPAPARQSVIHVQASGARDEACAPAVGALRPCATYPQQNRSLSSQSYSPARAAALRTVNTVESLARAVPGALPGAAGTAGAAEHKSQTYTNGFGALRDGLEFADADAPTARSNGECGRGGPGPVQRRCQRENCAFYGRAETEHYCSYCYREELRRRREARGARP
How it was run: as §1

UniProt Q9P2H5 = target: T3, UniProt Q9P2H5
T3 sequence (whole entry): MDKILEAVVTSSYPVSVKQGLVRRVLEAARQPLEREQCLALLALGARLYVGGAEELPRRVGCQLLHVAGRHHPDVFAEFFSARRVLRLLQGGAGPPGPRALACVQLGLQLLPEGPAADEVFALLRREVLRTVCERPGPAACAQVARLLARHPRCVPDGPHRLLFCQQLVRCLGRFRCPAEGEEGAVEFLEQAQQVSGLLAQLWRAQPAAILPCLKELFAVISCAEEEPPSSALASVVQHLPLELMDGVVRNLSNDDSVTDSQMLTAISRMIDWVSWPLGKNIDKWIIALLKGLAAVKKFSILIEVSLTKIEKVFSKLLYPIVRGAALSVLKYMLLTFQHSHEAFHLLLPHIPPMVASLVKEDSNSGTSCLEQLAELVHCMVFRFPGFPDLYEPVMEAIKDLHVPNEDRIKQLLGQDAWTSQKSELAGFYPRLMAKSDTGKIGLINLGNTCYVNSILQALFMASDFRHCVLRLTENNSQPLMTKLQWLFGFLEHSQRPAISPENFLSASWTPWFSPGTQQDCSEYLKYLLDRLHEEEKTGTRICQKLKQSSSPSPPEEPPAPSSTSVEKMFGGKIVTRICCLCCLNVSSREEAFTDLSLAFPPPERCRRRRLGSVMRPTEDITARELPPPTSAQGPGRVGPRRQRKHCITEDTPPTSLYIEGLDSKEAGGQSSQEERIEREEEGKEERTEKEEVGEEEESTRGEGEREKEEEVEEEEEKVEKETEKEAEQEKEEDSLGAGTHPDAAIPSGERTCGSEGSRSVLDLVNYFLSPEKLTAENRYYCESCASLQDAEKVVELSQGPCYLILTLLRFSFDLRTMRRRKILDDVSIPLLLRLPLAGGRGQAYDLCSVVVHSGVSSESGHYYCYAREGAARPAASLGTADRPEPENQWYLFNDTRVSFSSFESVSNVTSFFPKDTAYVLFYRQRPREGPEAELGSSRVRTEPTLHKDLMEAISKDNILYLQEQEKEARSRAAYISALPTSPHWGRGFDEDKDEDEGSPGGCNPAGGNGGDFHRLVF
How it was run: as §1

UniProt Q9UGI0 = target: T4, UniProt Q9UGI0
T4 sequence (whole entry): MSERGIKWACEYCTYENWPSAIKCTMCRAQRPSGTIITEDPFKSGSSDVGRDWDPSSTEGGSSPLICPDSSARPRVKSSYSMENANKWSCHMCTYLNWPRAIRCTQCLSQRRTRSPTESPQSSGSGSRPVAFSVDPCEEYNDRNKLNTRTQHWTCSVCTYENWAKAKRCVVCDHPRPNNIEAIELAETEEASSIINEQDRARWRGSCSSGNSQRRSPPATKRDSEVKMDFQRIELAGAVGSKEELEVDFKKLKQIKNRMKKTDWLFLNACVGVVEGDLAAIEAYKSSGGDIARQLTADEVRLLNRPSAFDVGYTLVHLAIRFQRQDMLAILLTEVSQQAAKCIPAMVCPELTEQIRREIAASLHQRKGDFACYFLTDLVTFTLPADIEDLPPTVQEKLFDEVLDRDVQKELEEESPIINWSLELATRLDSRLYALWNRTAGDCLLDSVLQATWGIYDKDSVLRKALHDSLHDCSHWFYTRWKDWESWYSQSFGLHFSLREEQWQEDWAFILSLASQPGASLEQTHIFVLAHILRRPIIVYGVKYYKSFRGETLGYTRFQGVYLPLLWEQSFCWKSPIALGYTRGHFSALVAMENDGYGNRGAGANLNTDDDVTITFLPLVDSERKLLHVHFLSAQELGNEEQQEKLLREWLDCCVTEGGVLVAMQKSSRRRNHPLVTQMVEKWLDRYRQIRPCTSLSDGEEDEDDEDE
How it was run: as §1

YOD1 = target: T5, YOD1 (UniProt Q5VVQ6)
T5 sequence (whole entry): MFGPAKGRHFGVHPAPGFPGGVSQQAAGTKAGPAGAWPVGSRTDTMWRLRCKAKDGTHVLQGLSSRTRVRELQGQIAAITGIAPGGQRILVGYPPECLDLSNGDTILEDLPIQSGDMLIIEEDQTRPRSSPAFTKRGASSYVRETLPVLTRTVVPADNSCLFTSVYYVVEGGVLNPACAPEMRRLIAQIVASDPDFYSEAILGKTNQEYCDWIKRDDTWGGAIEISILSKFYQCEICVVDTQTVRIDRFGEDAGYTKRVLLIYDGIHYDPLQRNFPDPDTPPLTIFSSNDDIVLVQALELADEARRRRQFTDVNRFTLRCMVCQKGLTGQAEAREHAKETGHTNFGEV
How it was run: as §1

Measured: log2 ratio of Biotin-Ahx-Ub-VS probe labelling

O=C(CCl)NCc1ccc2c(c1)OCO2
inactive: USP9X -0.147 | UniProt O00487 -0.108 | UniProt O00507 0.0979 | UniProt P51784 0.0895 | UniProt Q5T2D3 -0.281 | UniProt Q8TE49 -0.708 | UniProt Q9P2H5 -0.288 | UniProt Q9UGI0 -0.607 | YOD1 0.157
